# hcDAF-12 act: H. contortus DAF-12 activation, primary screen. HEK293 hcDAF-12 lit1-tk-luc reporter, luminescence; 0% DMSO, 100% Δ7-dafachronic acid. actives 1.4% (n = 370,000). activation, % at 6.8 µM;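 active = activation above the mean of all tested compounds plus 3 SD, cut at about 5.5% in these data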;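 also: 100% = response to 3 µM Δ7-dafachronic acid high control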
# ssDAF-12 act: activators of S. stercoralis DAF-12 nuclear receptor; HEK293 ssDAF-12/GRIP1 lit1-tk-luc reporter, luminescence; % of 3 µM dafachronic acid response; activation, % at 6.8 µM; actives 1% (n = 370,000); AID 652126;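 active = activation above the mean over all tested compounds plus 3 SD, cut at about 0.9% in these data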;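 also: 0% = DMSO-only wells and 100% = 3 µM delta7-dafachronic acid wells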
# Wee1 degr inh: human Wee1 degradation inhibition, primary screen; P30291; HeLa Luc-Wee1K328M stability, luciferase luminescence; 100% = proteasome inhibitor MG132 effect; reporter increase, % at 5 µM; actives 1.2% (n = 220,000);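 active = activation above the mean of all tested compounds plus 3 SD, set per screening run, cut at about 8.8% in these data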;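 also: cells exposed to compound for 20 h before luminescence read; 0% = DMSO alone and 100% = MG132 at 30 µM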
# DAX1 inh-1: DAX1 (NR0B1) inhibition, primary screen; inhibition, % at 6.8 µM; actives 1.1% (n = 370,000); HEK293T StAR-luciferase reporter, SF-1/DAX-1 repression relief; AID 652010;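 active = inhibition above the mean over all tested compounds plus 3 SD, cut at about 3.6% in these data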;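 also: 0% = DAX-1 cells with DMSO and 100% = cells lacking DAX-1 with DMSO; higher inhibition means more luminescence from relief of DAX-1 repression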
# DAX1 inh-2: NR0B1 (DAX1) inhibition; P51843; HEK293 Gal4-DAX1 luciferase reporter, luminescence; inhibition, % at 6.75 µM; actives 0.99% (n = 340,000); AID 504766;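 active = inhibition above the mean over all tested compounds plus 3 SD, cut at about 4.2% in these data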;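 also: 0% = DAX1-transfected cells with DMSO and 100% = empty-vector control cells with DMSO; inhibition shows as a rise in luminescence from relieved DAX1 repression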
# Target sequence (P51843 207-470 limits assumed): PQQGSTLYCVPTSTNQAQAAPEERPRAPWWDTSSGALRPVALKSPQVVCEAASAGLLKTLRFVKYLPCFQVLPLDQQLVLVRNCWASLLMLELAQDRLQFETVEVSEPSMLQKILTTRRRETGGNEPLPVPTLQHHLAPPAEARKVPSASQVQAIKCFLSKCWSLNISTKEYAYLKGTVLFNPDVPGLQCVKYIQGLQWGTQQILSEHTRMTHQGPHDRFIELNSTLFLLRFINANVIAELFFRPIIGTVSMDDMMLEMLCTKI
# hgDAF12 agonist: activates the H. glycines DAF-12 receptor ligand-binding domain. HEK293 GAL4-hgDAF12 UAS-luciferase reporter, agonist luminescence; normalized to butyrate control. activation, % at 6.8 µM. actives 1.8% (n = 370,000). AID 687014;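 active = activation above a cutoff set at the mean of all screened compounds plus 3 SD, cut at about 10% in these data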;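 also: 0% = DMSO wells and 100% = sodium butyrate wells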
# * = called active by the depositor; x = no result given. Rows were chosen to be rich in hits. Some 4.6% of all compounds tested hit in one or more screens of this group.
SMILES,hcDAF-12 act,ssDAF-12 act,Wee1 degr inh,DAX1 inh-1,DAX1 inh-2,hgDAF12 agonist
O=C(Cc1ccccn1)c1ccncc1,-2,-1,x,0,0,5
COc1ccc(N=Nc2c(N)nn(C)c2N)cc1,1,1.2*,x,3,4,10
COc1ccc(CN(CC(=O)NCc2ccco2)C(=O)CCC(=O)Nc2ccccn2)cc1,-1,-1,8,0,-1,3
CN(C)c1ccc(C(=O)/C=C/c2ccco2)cc1,6,0.9*,9.4*,2,-1,13*
CCCCCCCCN1C(=O)[C@H](CC(=O)NCCc2ccccc2OC)C[C@@]2(C(=O)OC)CCCCC=C12,4,0,x,0,x,1
COC(=O)CNC(=O)CNC1(C(=O)NCCc2c[nH]c3ccccc23)CCCCC1,3,-1,x,x,x,2
O=C(c1cc(COc2ccc3c(c2)CCCC3)on1)N1CCCC1,4,1,x,4.0*,4,10
COc1ccc(C(=O)CSc2ccc(-c3ccccc3)nn2)cc1,-1,-1,-1,1,4.6*,-1
C=CC(=O)Nc1cccc(CN2C(=O)N(c3cc(OC)cc(OC)c3)Cc3cnc(NCCCCN(CC)CC)nc32)c1,x,x,x,x,0,x
CCc1ccc(C(=O)/C=C/c2cnn(C)c2C)s1,2,-1,2,3,5.2*,12*
c1ccc(COc2ccc(OCCn3cncn3)cc2)cc1,4,0,1,3,1,13*
Cc1ccc(/C=N/Nc2ncnc3nc[nH]c23)cc1,-1,-1,-1,1,5.6*,9
CCCCC(=O)Nc1ccc(C(=O)NCC2COc3ccccc3O2)cc1 (centres undefined),-1,-1,x,0,x,3
O=C(CSc1nc2ncccc2[nH]1)NCc1ccccc1,-2,-1,0,-1,4.7*,0
O=C(O)C1=CC2C=C(Cl)C=CC2OC1=O (centres undefined),1,-1,x,0,0,4
Cc1cccc(S(=O)(=O)N(C)C[C@H]2OCc3cnnn3CCCC(=O)N([C@H](C)CO)C[C@H]2C)c1,0,1,x,1,4.4*,1
Cc1cc(C)n(-c2cc(N3CCN(S(=O)(=O)c4ccc5ccccc5c4)CC3)ccc2[N+](=O)[O-])n1,-2,-1,-1,-1,-2,-1
CCOC(=O)Cc1nc(N2CCN(Cc3cccc4c3OCO4)CC2)c2c(C)c(C(=O)OCC)sc2n1,-2,-2,x,-3,x,3
CN(C)CCNC(=O)COc1ccc(Cl)cc1Cl,0,-1,1,0,0,0
CCN(C(=O)Cc1c(C(=O)O)[nH]c2ccccc12)c1cc(OC)ccc1OC,3,-1,-3,0,4.8*,1
Cc1nc2ccc(NC(=O)Cc3c(F)cccc3Cl)cc2s1,1,-1,-2,2,3,11*
O=c1c2ccccc2nc2ccc(NCc3cccs3)nn12,2,-1,-1,2,4.7*,6
O=C(Nc1ccc(Cl)cc1)c1csc(-c2ccccc2)n1,1,-2,4,0,1,1
O=C(O)c1ccc(/C=N/N2CCN(c3ccccc3)CC2)cc1,2,-1,x,1,5.4*,10
c1ccc(Nc2nc(-c3ccncc3)cs2)cc1,3,-1,4,1,0,11*
SMILES,hcDAF-12 act,ssDAF-12 act,Wee1 degr inh,DAX1 inh-1,DAX1 inh-2,hgDAF12 agonist
COc1ccccc1C(=O)NCC(=O)N1CC=C(c2ccccc2)CC1,1,-1,x,0,0,-2
COC(=O)c1sc(NC(=S)NC(=O)c2cccc(Br)c2)nc1C,4,0,x,0,4.6*,4
COc1ccccc1CNC(=O)N1CCN(Cc2nc3ccccc3c(=O)[nH]2)CC1,-2,-1,x,0,x,-1
C[C@H](NC(=O)[C@H](Cc1ccccc1)n1c(=O)[nH]c2ccccc2c1=O)C(=O)N1CCC(C(=O)O)CC1,0,-2,x,0,4.9*,-1
COc1ccccc1C(=O)NCc1nnc(SCC(=O)Nc2nccs2)n1C,3,-1,x,0,8.3*,-1
CSc1nc2ccc(NC(=O)c3ccc(=O)[nH]c3)cc2s1,0,-1,x,0,-2,0
COc1ccc(NC(=S)N2CCCC2)c(OC)c1,1,-1,-1,0,4.6*,2
COC(=O)c1c(N=CN(C)C)c(C#N)c2n1CCCC2,-1,-1,-1,-1,6.0*,-2
Cc1ccc(C(=O)N(CCN2CCCCC2)CC2CCCN(C3CCCC3)C2)s1 (centres undefined),3,0,x,4.4*,0,7
Cc1nnc(NC(=O)CCC(=O)N2CCN(S(=O)(=O)c3cc([N+](=O)[O-])ccc3C)CC2)s1,1,-1,x,0,1,0
CC(C(=O)Nc1cccnc1)C1Sc2ccccc2NC1=O (centres undefined),6.0*,-1,-1,0,1,3
CCN1CCN(c2ccc(S(=O)(=O)N3CCOCC3)cc2NC(=O)CC(NC(C)=O)c2ccccc2)CC1 (centres undefined),0,-1,x,0,1,0
O=C(Nc1ccc(C2SCCS2)cc1)c1ccccc1,4,1.6*,10*,2,x,11*
CCc1ccccc1N/C(=N\S(=O)(=O)c1ccccc1)C(F)(F)F,0,-1,10*,0,0,1
COc1cc(CCC(=O)OCC(=O)Nc2ccc(F)cc2F)cc(OC)c1OC,-2,-1,x,0,0,3
COc1ccc2c(c1)[C@@]1(OCCC=C[C@H]1C)C(=O)N2Cc1ccc(F)cc1,-2,-1,x,0,x,1
